Laboratory results from PubChem BioAssay AID1030 (National Center for Advancing Translational Sciences (NCATS), 2008).
Screen size: about 220,000 compounds; about 16,000 (7.3%) were called active. Inconclusive results (about 25%) are left out. The entries come from a sample that favours actives as a whole. Values without a mark were called inactive. Calls come from the whole dose curve; as a rule, active = well fitted inhibition curve with a large enough effect (not every such curve was filed as active); inconclusive = small, poorly fitted or top-dose-only effect, or another doubt; inactive = no such curve, though single readings can be large or run the other way.

Each compound was assayed against Aldehyde dehydrogenase 1A1 (Homo sapiens) (UniProt P00352) (assay: qHTS Assay for Inhibitors of Aldehyde Dehydrogenase 1 (ALDH1A1)). Details: Purified ALDH1A1, NADH fluorescence, propionaldehyde substrate; series mostly up to 75.3 µM; activity, negative = inhibition: at the top concentration.
Potency is the fitted concentration of half-maximal effect.
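Throughout, for activity, negative = inhibition: plate controls were no enzyme wells and a reference inhibitor.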

Chain of Aldehyde dehydrogenase 1A1 (Homo sapiens) (P00352 whole entry, looked up): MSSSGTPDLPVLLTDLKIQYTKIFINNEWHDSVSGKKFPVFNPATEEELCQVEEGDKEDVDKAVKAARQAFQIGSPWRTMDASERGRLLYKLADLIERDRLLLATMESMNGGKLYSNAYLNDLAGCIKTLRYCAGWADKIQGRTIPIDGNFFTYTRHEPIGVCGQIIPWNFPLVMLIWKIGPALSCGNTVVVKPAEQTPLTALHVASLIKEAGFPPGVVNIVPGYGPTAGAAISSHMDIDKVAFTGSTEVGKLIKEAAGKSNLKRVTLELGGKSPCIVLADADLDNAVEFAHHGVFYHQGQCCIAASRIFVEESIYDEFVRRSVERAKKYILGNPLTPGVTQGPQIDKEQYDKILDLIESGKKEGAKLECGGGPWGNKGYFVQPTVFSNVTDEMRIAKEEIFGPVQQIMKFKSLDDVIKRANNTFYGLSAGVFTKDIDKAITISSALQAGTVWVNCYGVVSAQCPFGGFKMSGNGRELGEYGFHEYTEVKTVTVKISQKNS

SMILES	activity, negative = inhibition [%]	Potency
Cc1cccc(OC(=O)c2sc3ncn(C)c(=O)c3c2C)c1	-9.06	–
COC(C)C(C(=O)OCC1=CCN2CC[C@H](O)[C@@H]12)C(C)C (stereo partly drawn)	10.3	–
COc1ccc(CN2C(=O)CC(Cc3ccc(C)cc3)C2=O)cc1OC (stereo not drawn)	-6.24	–
O=C1CC(c2ccccc2)C(=O)N1c1cccc(O)c1 (stereo not drawn)	4.81	–
Cc1ccc(NC(=S)NC2CCCC2)cc1	0.313	–
O=C(CSc1ncn[nH]1)Nc1nc(-c2cccc([N+](=O)[O-])c2)cs1	–	17.8 µM (active)
CCc1nc(C)cn1S(=O)(=O)c1cc([N+](=O)[O-])ccc1Cl	–	7.94 µM (active)
CC(C)NC(=O)NC(=O)COC(=O)c1ccc(NC(=O)CC#N)cc1	6.29	–
O=C1NCC(=O)N(Cc2ccccc2)/C1=C/c1ccccc1	0.224	–
CC(C)(C)n1ncc2c(=O)n(Cc3ccc(Cl)cc3)cnc21	10.7	–
COC(=O)C1=C(NC(=O)C(C)(C)C)CCS1	6.13	–
CCCCCC(=O)NC(=S)NNC(=O)c1ccc([N+](=O)[O-])cc1	–	14.1 µM (active)
CCOC(=O)C(C(=O)OCC)C(C#N)c1ccccc1 (stereo not drawn)	-8.83	–
CC1CN(Cc2nc3c(c(=O)n(C)c(=O)n3C)n2Cc2cccc(Cl)c2)CC(C)O1 (stereo not drawn)	2.02	–
Cc1nc(S(=O)(=O)c2ccc(Br)cc2)nc2c1CCC2	-3.44	–
CC(C)N(C(=O)c1ccc(-c2ccccc2F)cc1)C(C)C	-6.51	–
c1nnc2c3c4c(sc3ncn12)CCC4	-5.29	–
COc1ccccc1OCC(=O)OCn1c(SC)nnc(C)c1=O	-9.76	–
COc1ccc2[nH]cc(CCNc3ncnc4ccc(-c5ccc(C(=O)N(C)C)cc5)cc34)c2c1	–	25.1 µM (active)
O=C(NCc1ccccc1)C1=C[C@@H](c2ccc(C(F)(F)F)cc2)C[C@@H](OCc2ccc(CO)cc2)O1	-6.56	–
O=C(Nc1cccc(C(F)(F)F)c1)c1ccc(N2CCNCC2)c([N+](=O)[O-])c1	-4.94	–
O=C(COc1ccc(/C=N/NS(=O)(=O)c2ccccc2)cc1)NCCc1ccccc1	–	12.6 µM (active)

SMILES	activity, negative = inhibition [%]	Potency
CN1CCN(C2=NCCO2)CC1	4.37	–
Cc1ccc(OCCCC(=O)N2CCOCC2)c(C)c1	-7.47	–
CNc1[nH]ncc1[N+](=O)[O-]	11.1	–
CC(=O)NCC(=O)N(Cc1ccco1)C1(C(=O)NC2CCCC2)CCCCC1	-4.75	–
CN(C)C=NC(=O)c1cccn1-c1ncc(C(F)(F)F)cc1Cl	4.08	–
Cc1ccc(NC(=O)C(=O)NCc2ccc(/C=N/NC(=O)c3c(C)nc4cc(C)ccn34)o2)cc1	-4.69	–
N/C(=N\OC(=O)Nc1ccc(Cl)c(Cl)c1)c1ncc(C(F)(F)F)cc1Cl	–	25.1 µM (active)
O=C(CN1C(=O)CC(c2ccccc2)S(=O)(=O)c2ccccc21)NC1CCCC1 (stereo not drawn)	-7.83	–
CC(=O)Nc1ccccc1OC(C)C(=O)N1CCC(C)CC1 (stereo not drawn)	5.08	–
C=C(C(C)=O)C(O)c1cccs1 (stereo not drawn)	-5.62	–
Cc1ccc2c(c1)C1CN(C)CCC1N2C(=S)Nc1ccc(Cl)cc1Cl (stereo not drawn)	-11.2	–
Cc1ccc2nsnc2c1S(=O)(=O)N1CCCC1C(=O)O (stereo not drawn)	-3.73	–
COC(=O)C(C(=O)OC)[C@@H](NC=O)c1ccccc1	2.08	–
O=C(Nc1ccc(F)c([N+](=O)[O-])c1)C1CC(=O)N(Cc2ccccc2)C1 (stereo not drawn)	13.4	–
C/C(=N\NC(=O)NC1CCCCC1)c1ccc(OC(F)F)cc1OC(F)F	-6.28	–
Cc1cc(C)c(C#N)c(SCC(=O)Nc2ccccc2)n1	3.06	–
NS(=O)(=O)c1ccc(NC(=O)COC(=O)c2ccc(Cl)nc2)cc1	13.1	–
CC(C)CNC(=O)C(=O)Nc1ccc(N(C)C)cc1	1.43	–
CCOc1ccc(C(C)=O)cc1COC(=O)c1cnc(Cl)c(Cl)c1	–	0.708 µM (active)
CSc1cc(C)[nH]c(=O)n1	3.77	–
Cc1cccc(C(=O)Nc2ccc(CC(=O)O)cc2)c1	-3.62	–
CC(=O)Nc1ccc(C(=O)/C=C/c2ccc[nH]2)cc1	-1.58	–

SMILES	activity, negative = inhibition [%]	Potency
CCOC(=O)c1c(NC(=O)C2(C)Cc3ccccc3C(=O)O2)sc2c1CCCC2 (stereo not drawn)	23.1	–
CC(=O)N1CCN(S(=O)(=O)c2ccc(C)c([N+](=O)[O-])c2)C1C(C)C (stereo not drawn)	-3.06	–
O=C1CCN(C(=S)NCCc2ccccc2)CC1	0.459	–
OCCC1CN(Cc2cccn2-c2nccs2)CCN1CCc1ccccc1 (stereo not drawn)	11.6	–
CCC1=C(C(=O)OC)C(c2cc(OC)ccc2OC)C(C#N)=C(N)O1 (stereo not drawn)	–	17.8 µM (active)
O=C(Nn1c(-c2ccccc2)nc2ccccc2c1=O)c1ccc([N+](=O)[O-])cc1	2.11	–
C/C(=N/NC(=O)c1ccn(C)n1)c1ccncc1	3.35	–
CCCC(=O)Nc1cccc(NC(=S)NC(=O)C(C)Oc2ccc(Cl)cc2Cl)c1 (stereo not drawn)	–	10 µM (active)
Cc1ccc(C)c(NC(=S)NCC(c2cccnc2)N2CCOCC2)c1 (stereo not drawn)	-2.08	–
Cc1ccc(NN=Nc2nc3c([nH]2)c(=O)n(C)c(=O)n3C)cc1	–	7.94 µM (active)
CCOC(=O)CN1CCC(c2ccccc2)CC1	4.28	–
CC(CNC(=O)c1ccc(N)cc1)NC(=O)c1ccc(N)cc1 (stereo not drawn)	12.3	–
COc1ccc([N+](=O)[O-])cc1C1NN=C(c2cccc3ccccc23)S1 (stereo not drawn)	–	10 µM (active)
CCOC(=O)c1sc(-c2cccc([N+](=O)[O-])c2)cc1N	4.95	–
CCOC(=O)CSc1nnc(CNc2nc(-c3ccccc3)cs2)n1C	-3.03	–
Cc1ccccc1NC(=O)CN1C(=O)N/C(=C\c2cccn2-c2cccc(C(=O)O)c2)C1=O	-7.18	–
O=C(NNS(=O)(=O)c1ccc(F)cc1)c1cnccn1	2.86	–
COc1cccc(NS(=O)(=O)c2ccc3[nH]cc(C(=O)NCCCOC(C)C)c(=O)c3c2)c1	–	11.2 µM (active)
CC(C)Nc1ncnc2c1nnn2Cc1ccccc1	–	12.6 µM (active)
O=C(Nc1cccc(Cl)c1)c1cc([N+](=O)[O-])ccc1N1CCN(CCO)CC1	-7.69	–
Cc1nnc(SCC2=C(C(=O)O)N3C(=O)C(NC(=O)Cn4nc(C)c(Cl)c4C)C3SC2)s1 (stereo not drawn)	3.56	–
CCC(C(=O)OCC(=O)Nc1ccc(C(=O)Nc2ccc(OC)cc2)cc1)c1ccccc1 (stereo not drawn)	3.04	–

SMILES	activity, negative = inhibition [%]	Potency
c1ccc(CN=C2Nc3ccccc3CS2)nc1	0.764	–
O=C(COc1ccc(S(=O)(=O)NCCc2ccccc2)cc1)N1CCCC1	-1.53	–
Cc1cnc(C(=O)OCC(=O)N2CCc3ccccc32)cn1	–	3.16 µM (active)
Cn1c(=O)c2c(nc(SCC(=O)Nc3ccccc3N3CCCCC3)n2C)n(C)c1=O	-12.6	–
COC(=O)c1sc(=S)n(-c2ccc(Cl)cc2)c1C	-15.1	–
CC1(C)CCCC2=C1CC1C(=O)N(c3ccccc3)C(=O)C1C2 (stereo not drawn)	-2.61	–
CN(C)S(=O)(=O)c1cccc(NC(=O)COC(=O)/C=C/c2cccs2)c1	-6.21	–
COc1ccc(/C=C/C(=O)c2ccc(NS(=O)(=O)c3ccc(C)cc3)cc2)cc1O	-11	–
O=C(CSc1nc(C2CC2)nc2ccccc12)Nc1ccc2c(c1)OCCO2	3.13	–
Cc1ccc(N(C(=O)c2ccc(S(=O)(=O)N(C)C)cc2)C2C=CS(=O)(=O)C2)cc1 (stereo not drawn)	-1.32	–
Cc1ccc(CCCOC(=O)C[N+]2(C)CCCCC2)cc1	5.06	–
CN(C)CCCn1c(SCCN2C(=O)c3ccccc3C2=O)nc2ccccc2c1=O	–	20 µM (active)
CCNC(=O)COC(=O)/C=C/c1c(C)nn(Cc2cccc(OC)c2)c1Cl	-14.4	–
O=C1/C(=C\c2cccnc2)CN(Cc2ccccc2)C/C1=C\c1cccnc1	–	7.94 µM (active)
O=C(NCc1ccc2c(c1)OCO2)c1ccc2c(c1)C(=O)N(CC1CCCO1)C2=O (stereo not drawn)	–	1.58 µM (active)
Cc1ccc(S(=O)(=O)Cc2cc(-c3ccc(Cl)cc3)no2)cc1	-5.52	–
O=C(Nc1ccc(S(=O)(=O)N2CCc3ccccc3C2)cc1)c1ccccc1	15.8	–
O=C(CC1NCCc2ccccc21)Nc1cccc(Cl)c1 (stereo not drawn)	1.34	–
O=C(OCC(=O)N1CCN(C(=O)c2ccco2)CC1)c1ccccc1Cc1ccccc1	-7.91	–
COc1ccc(C(=O)CSc2nccc(=O)[nH]2)cc1	-7.29	–
Fc1ccccc1COc1ccccc1CNCc1ccncc1	8.32	–
COc1cccc(OC)c1C(=O)Nc1nnc(C(C)C)s1	–	7.08 µM (active)

SMILES	activity, negative = inhibition [%]	Potency
Cc1ccccc1-n1cc(CNC(=O)CC2C(=O)NCCN2C/C=C/c2ccccc2)cn1 (stereo not drawn)	7.17	–
CCOC(=O)Cn1c(=O)oc2cc(S(=O)(=O)NCC3CCCO3)ccc21 (stereo not drawn)	1.27	–
O=C(CN1CCOCC1)Nc1ccccc1	-3.75	–
COc1ccc(/C(=N\O)c2nccc3cc(OC)c(OC)cc23)cc1OC	14.1	–
COc1ccc(Cc2nnc(NC(=O)c3cc(OC)c(OC)c(OC)c3)s2)cc1OC	-5.76	–
CC(=O)NC1C(OCc2ccccc2)OC(COC(C)=O)C(OC(C)=O)C1OC(C)=O (stereo not drawn)	13.5	–
CCOC(=O)C1=C(CN2CCc3ccccc32)NC(=O)NC1c1ccc(Cl)cc1 (stereo not drawn)	–	25.1 µM (active)
COC(=O)c1ccc2c(=O)n(CC3CCCO3)c(=S)[nH]c2c1 (stereo not drawn)	–	1.78 µM (active)
Cc1ccnc2nc(C(=O)Nc3nnc(-c4ccccc4)o3)nn12	8.11	–
COc1ccc(NC(=O)CN(C)CC(=O)Nc2cccc(C(F)(F)F)c2)cc1	-9.9	–
CC1CCc2sc(C(=O)N/N=C/C3CCCCC3)cc2C1 (stereo not drawn)	–	11.2 µM (active)
O=C1CC2(CC(c3ccc(Cl)cc3)=NO2)C(=O)N1c1ccccc1 (stereo not drawn)	-7.62	–
CC(=O)N1c2ccccc2N(Cc2ccc([N+](=O)[O-])cc2)C(=O)C1(C)C	10.7	–
OCC1(CCc2ccccc2)CCN(Cc2ccc3nsnc3c2)CC1	–	8.91 µM (active)
COc1cccc(C(=O)Oc2cc(C)[nH]c(=O)c2[N+](=O)[O-])c1	10.8	–
O=c1cc(O)c(-c2cccc(C(F)(F)F)c2)c(Cl)[nH]1	4.13	–
CC(=O)c1cnc(SCC(=O)O)nc1C	6.8	–
CC(=O)Nc1ccc(S(=O)(=O)Nc2ccc(N3CCOCC3)c(F)c2)cc1	-1.53	–
COc1ccc(C(=O)Nc2cccc(S(C)(=O)=O)c2)cc1	-3.62	–
Cc1cc(N2CCOCC2)nc2ccc(NC(=S)N3CCN(Cc4ccccc4)CC3)cc12	-0.991	–
